# PubChem BioAssay (NCATS)
# The source made the active and inactive calls. Calls follow the shape of the dose curve; as a rule, active = well fitted inhibition curve with a large enough effect; inconclusive = small, poorly fitted or top-dose-only effect; inactive = no such curve, though single readings can be large or run the other way.
# Assay: qHTS assay for measurement of the activity of small molecule inhibitors on Zika virus induced Caspase-3 activity in human astrocytoma cells (AID 1224859)
# Conditions: SNB-19 ZIKV-induced caspase-3/7, luminescence, 6 h; series mostly up to 45.7 µM
# Excerpt: National Center for Advancing Translational Sciences [NCATS]
# Johns Hopkins University School of Medicine
# Increase in the Caspase-3 activity indicates an activation of apoptosis cell death pathway caused by Zika virus infection in certain types of neuronal cells including human neural progenitor cells (hNPCs), astrocytes, and astrocytoma cell line (SNB-19). This cell-based caspase-3 activity assay measures the increased caspase-3 activity in the astrocytoma cell line (SNB-19) after a 6-hour Zika virus infection with a luminescence readout. A decrease in the luminescence signal in this assay by small molecule treatment indicates an inhibitory effect of that small molecule on the Zika virus induced caspase-3 activity that may correlate with its effect on reduction of Zika virus caused cell death.
# The medium for SNB-19 cells is composed of RPMI 1640 (ATCC, Cat.# 30-2001), 10% fetal bovine serum (FBS) (GE healthcare Life Sciences, Cat.# SH30071.03), and 1% Pen/Strep (Gibco, Cat.# 15140-122). A Caspase-Glo 3/7 assay kit (catalog number G8092; Promega, Madison, WI) was used to detect caspase-3 activity induced by Zika virus infection in human cells. The reagent mixture was reconstituted as described in the protocol from the manufacturer. Polystyrene tissue culture treated and PDL coated white plates were obtained from Greiner Bio-One (Monroe, NC). Cells were seeded in 384- or 1536-well assay plates and cultured at 37 C with 5% CO2 for 16 to 20 hours. The typical cell seeding density in the 1536-well plate assay is 250 cells/well in 3ul medium for SNB-19 cells in tissue culture treated plates. Compounds were added to cells and incubated for one hour before addition of ZIKV solution to cells (2 FFU/cell). After incubation at 37 C with 5% CO2 for 6 hours, the reagent mixture of Caspase-Glo 3/7 assay kit was added to each well, followed by incubation at room temperature for 30 minutes. The luminescence intensity of the assay plates was measured using a ViewLux plate reader (PerkinElmer). Data were normalized by using the cell-containing wells without ZIKV as a negative control (0% induction of caspase 3/7 activity) and wells containing ZIKV infected cells (Caspase-3 activity induced) as a positive control (100% induction of caspase 3 activity). The percentage inhibitions of the increased Caspase-3 activity by small molecule inhibitors were then calculated.
row,SMILES,outcome
1,CC(=O)NC(=O)c1ccccc1O,inactive
2,NC1CCN(c2nc3c(cc2F)c(=O)c(C(=O)O)cn3-c2ccc(F)cc2F)C1 (stereo not given),inactive
3,NC(N)=NCc1cccc(I)c1,inactive
4,COc1ccc(C(=O)c2ccccc2)c(O)c1,inactive
5,Cc1cccc(C)c1NC(=O)c1ccccc1C(=O)O,inactive
6,COc1ccc(S(=O)(=O)N2c3ccc(Cl)cc3[C@@](O)(c3ccccc3Cl)[C@H]2C(=O)N2CCC[C@@H]2C(N)=O)cc1OC,inactive
7,CC1CCc2c(N3CCC(O)CC3)c(F)cc3c(=O)c(C(=O)O)cn1c23 (stereo not given),inactive
8,O=C1C(=O)c2ccccc2C(O)=C1C1CCC(c2ccc(Cl)cc2)CC1 (stereo not given),inactive
9,CC(O)Cn1cnc2c1c(=O)n(C)c(=O)n2C (stereo not given),inactive
10,O=C(Nc1cccc(C2=NCCN2)c1)Nc1cccc(C2=NCCN2)c1,inactive
11,CN(Cc1ccc(C(C)(C)C)cc1)Cc1cccc2ccccc12,inactive
12,O=S(=O)(O)c1ccc(O)cc1,inactive
13,O=C(Nc1ccccc1)OCC(CN1CCCCC1)OC(=O)Nc1ccccc1 (stereo not given),inactive
14,O=C1OC(CN2CCOCC2)CN1/N=C/c1ccc([N+](=O)[O-])o1 (stereo not given),inactive
15,O=C(NCCc1c[nH]c2ccccc12)c1cccnc1,inactive
16,O=C1c2cccc3c2[C@H](CCC3)CN1[C@@H]1CN2CCC1CC2,inactive
17,CNCCc1ccccn1,inactive
18,CCCCOC(=O)CC(CC(=O)OCCCC)(OC(C)=O)C(=O)OCCCC,inactive
19,CC(C)NCC(O)c1ccc2ccccc2c1 (stereo not given),inactive
20,O=C(O)CCC(=O)Nc1ccc(S(=O)(=O)Nc2nccs2)cc1,inactive

row,SMILES,outcome
1,CC(=O)Nc1ccc(S(=O)(=O)Nc2ccc([N+](=O)[O-])cc2)cc1,inactive
2,COc1cc(C(=O)NCc2ccc(OCCN(C)C)cc2)cc(OC)c1OC,inactive
3,O=C(O)CCc1nc2ccccc2[nH]1,inactive
4,O=C(O)C1(C(=O)O)CCC1.[NH2-].[NH2-].[Pt+2],inactive
5,CC(=O)OC[C@H]1O[C@@H](n2ncc(=O)[nH]c2=O)[C@H](OC(C)=O)[C@@H]1OC(C)=O,inactive
6,C[N+]1(C)CCC(=C(c2ccccc2)c2ccccc2)CC1,inactive
7,CCc1ccc(C(=O)C(C)CN2CCCCC2)cc1 (stereo not given),inactive
8,CCN(CC)CCOc1ccccc1C(=O)CCc1ccccc1,inactive
9,CCCCCCCCCCCCCC[N+](C)(C)Cc1ccccc1,inactive
10,Cc1ccc(-c2ncc(Cl)cc2-c2ccc(S(C)(=O)=O)cc2)cn1,inactive
11,O=[N+]([O-])c1ccc(/C=N\O)o1,inactive
12,COc1cc(N)c(Cl)cc1C(=O)NC1CCN(Cc2ccccc2)CC1,inactive
13,CC(=O)Nc1ccc(CC(=O)O)cc1,inactive
14,NS(=O)(=O)c1cc2c(cc1Cl)NC(CC1CCCC1)NS2(=O)=O (stereo not given),inactive
15,CN1CCN(C2=Nc3cc(F)ccc3Cc3ccccc32)CC1,inactive
16,CC(=O)NO,inactive
17,CCC(C(=O)OCCOCCN(CC)CC)c1ccccc1 (stereo not given),inactive
18,C[C@H]1O[C@@H](O[C@H]2CC[C@@]3(C)[C@H](CC[C@@H]4[C@@H]3C[C@@H](O)[C@]3(C)[C@@H](C5=CC(=O)OC5)CC[C@]43O)C2)C[C@H](O)[C@@H]1O[C@H]1C[C@H](O)[C@H](O[C@H]2C[C@H](O)[C@H](O[C@@H]3O[C@H](CO)[C@@H](O)[C@H](O)[C@H]3O)[C@@H](C)O2)[C@@H](C)O1,inactive
19,Cc1cccc(C)c1NC(=O)CN1CCCCCC1,inactive
20,C=CCN1CCc2nc(N)sc2CC1,inactive
